Assay outcomes from PubChem.
This is a sample that favours compounds with a hit; in the whole collection about 3.8% have one here.
VDR inhibitor – inhibitors of human vitamin D receptor | P11473 | VDR-SRC2-3 peptide fluorescence polarization, 2 h | Potency, µM, usual class: inhibitors | 400,000 tested, 0.93% active | AID 504847
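Fluorescence polarization assay measuring small-molecule disruption of VDR binding to the coregulator peptide SRC2-3. Compounds were pin-transferred (23 nl) into the reagent mix and incubated 2 h at room temperature before reading.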
KCNH2 3.1 inh – blocks the human KCNH2 3.1 channel isoform | U2OS KCNH2 3.1, thallium flux FluxOr; active compounds read low | activity change, % (tested at about 1.8 µM) | 340,000 tested, 0.95% active;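 active = maximum activity change below -70%; inconclusive = maximum activity change from -70% to -50%; inactive = maximum activity change above -50%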;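 note: thallium influx rate constant from kinetic fluorescence after stimulation buffer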
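FluxOr-based Tl+ influx in U2OS cells transduced with KCNH2 3.1 virus; rate constants normalized to DMSO controls.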
PLK1 PBD inh – inhibitors of human PLK1 polo-box domain binding; P53350; Plk1 PBD binding of FITC phosphopeptide, fluorescence polarization; Potency, µM, actives largely listed as inhibitors; 360,000 tested, 2.8% active; note: series mostly up to about 57 µM; nearly all actives have a fitted effect of over 65% in size
Target sequence (P53350 whole entry, looked up, the tested form may be a part): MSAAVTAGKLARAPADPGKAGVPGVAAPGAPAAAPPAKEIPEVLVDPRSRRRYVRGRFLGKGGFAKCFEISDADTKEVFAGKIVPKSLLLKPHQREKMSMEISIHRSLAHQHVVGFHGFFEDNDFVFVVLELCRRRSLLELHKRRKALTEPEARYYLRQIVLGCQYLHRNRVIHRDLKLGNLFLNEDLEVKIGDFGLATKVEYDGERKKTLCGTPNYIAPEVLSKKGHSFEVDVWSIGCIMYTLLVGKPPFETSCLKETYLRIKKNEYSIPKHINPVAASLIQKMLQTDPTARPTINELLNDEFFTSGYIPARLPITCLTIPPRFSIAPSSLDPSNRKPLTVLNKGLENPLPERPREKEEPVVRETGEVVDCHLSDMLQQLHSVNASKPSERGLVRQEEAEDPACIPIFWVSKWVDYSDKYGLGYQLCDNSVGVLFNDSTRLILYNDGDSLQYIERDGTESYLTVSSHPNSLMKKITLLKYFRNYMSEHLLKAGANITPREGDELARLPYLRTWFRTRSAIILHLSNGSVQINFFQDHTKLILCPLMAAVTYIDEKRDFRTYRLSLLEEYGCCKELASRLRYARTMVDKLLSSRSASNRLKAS
MBNL1 CUG block – inhibitors of human MBNL1 binding to CUG repeat RNA; 280,000 tested, 0.036% active; TR-FRET MBNL1-His/biotin-(CUG)12 binding, 665/545 ratio; Q9NR56; Potency, µM (doses to about 57.5 µM), most hits filed as inhibitors; AID 2675; active = well fitted inhibition curve with a large enough effect in the signal ratio, with a control signal flat, not every such curve was filed as active; inconclusive = small, poorly fitted or top-dose-only effect, or effect the other way, or a change in a side signal; inactive = no such curve, though single readings can be large or run the other way; the % refers to the signal ratio
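Ratiometric TR-FRET (665 over 545 nm, excitation 340 nm) tracks disruption of MBNL1-His/biotin-(CUG)12 complex after 60 min at room temperature, with compounds at 92 nM to 58 uM final.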
CBFb-RUNX1 inh – inhibitors of human CBF-beta and RUNX1 interaction; Q01196+Q13951; AlphaScreen CBFb-His/RUNX1-biotin binding, biochemical; Potency, µM (doses to about 59.8 µM), actives largely listed as inhibitors; 230,000 tested, under 10 active; AID 1477
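Interaction loss through any mechanism counts as activity. Pre-formed complex of His-CBF-beta and biotin-RUNX1 (30 nM apiece) is incubated with compound 15 min, then with 50 ng nickel and 50 ng streptavidin beads for 90 min before AlphaScreen detection.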
KCNH2 WT inh – blocks the wildtype human KCNH2 potassium channel; U2OS, BacMam KCNH2, thallium flux FluxOr; active compounds read low; AID 720551; 340,000 tested, 0.37% active; activity change, % at 1.84 µM;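 active = maximum activity change below -70%; inconclusive = maximum activity change between -70% and -50%; inactive = maximum activity change above -50%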
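U2OS cells were transduced with wild-type KCNH2 virus (2.03 x 10^8 / mL) for 4 h at room temperature, then cultured overnight at 37 C. Thallium flux was read with FluxOr dye. Rate constants were normalized to DMSO controls.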
A number is an active result; i = inactive; ? = inconclusive; nt = not tested or not shown; ! = not active in a repeat; [ ] = dose if it differs, or a comment. Unless noted, calls come from the whole dose curve; as a rule, active = well fitted curve in the direction sought with a large enough effect; inconclusive = small, poorly fitted or top-dose-only effect, or another doubt; inactive = no such curve, though single readings can be large; an effect the other way counts as inactive or inconclusive.

SMILES	VDR inhibitor	KCNH2 3.1 inh	PLK1 PBD inh	MBNL1 CUG block	CBFb-RUNX1 inh	KCNH2 WT inh
O=C(O)COc1ccccc1	i	i	i	nt	i	i
Cc1cc(=O)oc2c1c(C)nn2-c1nn[nH]n1	?	i	10.6µM	i	i	i
NC(=S)c1cn(C2OC(CO)C(O)C2O)c2ncnc(N)c12 (stereo unspecified)	?	i	27µM	i	i	i
O=c1c(O)c(-c2ccc(O)c(O)c2)oc2c(O)c(O)cc(O)c12	25.1µM	nt	nt	nt	i	nt
C#Cc1cccc2c1c(C(=O)c1ccc(Cn3c(C)nc4cnccc43)c(F)c1)cn2C(=O)N(C)C	i	nt	nt	nt	i	nt
O=C1NO[C@@H]2CN[C@@H](C(=O)O)[C@H]12	nt	nt	nt	nt	i	nt
Cc1ccccc1NC(=O)c1cc(-c2ccccc2)n(CCCN2CCOCC2)c1C	i	i	i	nt	i	i
CN(C(=O)Cc1ccc(Cl)c(Cl)c1)[C@H](CN1CCCC1)c1ccccc1	?	nt	nt	nt	i	nt
NC(=O)CI	79.4µM	nt	nt	nt	i	nt
CN(C)[C@@H]1C(=O)C(C(N)=O)=C(O)[C@@]2(O)C(=O)C3=C(O)c4c(O)cccc4[C@@](C)(O)C3C[C@@H]12 (stereo partly specified)	nt	i	i	nt	nt	i
Cc1[nH]c(=S)c(C#N)c2c1CCCC2	?	i	27µM	i	i	i
CCCCCCN1CCN(c2ccccc2Cl)CC1	i	-79.4	i	i	i	i
CCC[CH2][Sn]([Cl])([Cl])[Cl]	nt	nt	nt	nt	i	nt
Cc1cccc(-n2c(O)c(C)c(=O)[nH]c2=S)c1	i	i	12µM	i	i	i
O=C(O)c1cc(O)c(O)c(O)c1	50.1µM!	nt	nt	nt	i	nt
CCOC(=O)Cc1[nH]nc2c1C(c1ccoc1)C(C#N)=C(N)O2 (stereo unspecified)	i	i	?	i	i	i
CC(=O)CC(c1ccccc1)c1c(O)c2cc(O)ccc2oc1=O (stereo unspecified)	i	nt	nt	nt	i	nt
COC(=O)Cn1cc(/C=C2\C(=O)NC(=O)N(c3ccc(OC)cc3)C2=O)c2ccccc21	i	i	?	i	nt	i
CN(C)C(=O)Oc1ccc([N+](=O)[O-])cc1	i	i	i	i	i	i
O=C(O)Cc1cccnc1C(=O)O	i	nt	nt	nt	i	nt
CC(=O)OC1CC[C@@]2(C)C3CC(=O)[C@]4(C)C(C(C)=O)=CCC4C3CC[C@H]2C1 (stereo partly specified)	2µM	nt	nt	nt	nt	nt
CC1=C[C@@H]2c3cccc4[nH]cc(c34)C[C@H]2N(C)C1	50.1µM!	i	?	?	i	i
COC(=O)[C@@]1(Cc2ccccc2)[C@H]2c3cc(C(=O)N(C)C)[nH]c3C[C@H]2CN1C(=O)c1ccccc1	nt	nt	nt	nt	i	nt
O=C1NC(=O)C(=Cc2cc([N+](=O)[O-])ccc2N2CCCCC2)C(=O)N1	i	i	i	?	i	i
CCC(C)N1C(=O)NC(=O)C2(Cc3c(ccc4ccccc34)N(C)C2)C1=O (stereo unspecified)	i	i	13.4µM	i	i	i
SMILES	VDR inhibitor	KCNH2 3.1 inh	PLK1 PBD inh	MBNL1 CUG block	CBFb-RUNX1 inh	KCNH2 WT inh
Cc1nc2cc(C(F)(F)F)ccc2n1C1CCN(Cc2nnnn2CCc2ccccc2)CC1	i	-81	i	i	i	i
FC(F)(F)c1ccc2c(c1)nnn2C1CCN(Cc2nnnn2Cc2ccccc2)CC1	i	-76	i	i	i	i
COc1ccc(CC2NC[C@H](O)[C@H]2OC(C)=O)cc1 (stereo partly specified)	i	nt	nt	nt	i	nt
CC(C)C#N	nt	nt	nt	nt	i	nt
CCn1cc(C=C2C(=O)N(C)C(=O)N(C)C2=O)c2ccccc21	i	i	i	i	nt	i
CC(=O)OC1CC[C@@]2(C)C3CC[C@]4(C)C(=O)CCC4C3CC[C@H]2C1 (stereo partly specified)	i	nt	nt	nt	i	nt
COC(=O)[C@@]1(Cc2ccccc2)[C@H]2c3cc(C(=O)N(C)C)n(C)c3C[C@H]2CN1C(=O)c1ccccc1	nt	nt	nt	nt	i	nt
CC(=O)Nc1c2sscc-2n(C)c1=O	40µM	nt	nt	nt	?	nt
CCOC(=O)[C@]12Cc3ccccc3[C@H]1N(CCC(=O)OC)C(=O)c1ccccc12	nt	nt	9.5µM	nt	nt	nt
O=C1NC(=O)N(Cc2ccccc2)C(=O)/C1=C/c1cnn(-c2ccccc2)c1	nt	nt	nt	i	i	nt
CCOC(=O)C(O)(c1ccc(NC(=S)NC(=O)c2ccc(Cl)cc2Cl)c(C)c1)C(F)(F)F (stereo unspecified)	i	i	i	i	i	i
CCCCC/C=C\C/C=C\C/C=C\C/C=C\CCCC(=O)NCCCl	i	nt	nt	nt	i	nt
CC1=NNC(=O)C1C(c1ccc(F)cc1)C(C#N)C#N (stereo unspecified)	?	i	30µM	nt	nt	i
Clc1ccc(C2=CCC[C@H]3CC[C@@H]2N3)cn1	?	nt	nt	nt	i	nt
COc1cc(/C=C2/C(=O)NC(=O)N(c3ccccc3)C2=O)ccc1O	i	i	8.4µM	i[11.5 µM]	i	i
C[C@@H]1Cc2c(Cl)cc(C(=O)N[C@@H](Cc3ccccc3)C(=O)O)c(O)c2C(=O)O1	i	nt	nt	nt	i	nt
COc1ccc(CN2CCCC(C(=O)c3ccc(Cl)cc3)C2)c(O)c1 (stereo unspecified)	i	-72	i	i	nt	i
CC(=O)NNc1ccccc1	nt	nt	nt	nt	i	nt
CCCCn1c(O)c(C(C)=NCCc2ccccc2)c(=O)[nH]c1=O	i	i	i	i	i	i
CCN(CC)c1ccccc1	i	i	i	nt	i	i
Cc1ccc(N2C(=O)/C(=C/N3CCN(C(=O)c4ccco4)CC3)C(=O)NC2=S)cc1C	i	i	24µM	i	i	i
Cn1cc(/C=C(\C(=O)O)C(C(=O)O)=C2CCCCC2)c2ccccc21	?	i	15µM	i	i	i
c1ccc([Se]c2c(-c3ccccc3)[se]c3ccccc23)cc1	63µM	nt	nt	nt	?	nt
CCOc1cc(OP(=S)(OC)OC)nc(CC)n1	22.4µM	nt	nt	nt	i	nt
CN1CCN(CC(=O)Nc2ccc(Cl)cc2C(=O)c2ccccc2)CC1	i	-77.6	i	i	i	?
SMILES	VDR inhibitor	KCNH2 3.1 inh	PLK1 PBD inh	MBNL1 CUG block	CBFb-RUNX1 inh	KCNH2 WT inh
CCCC(Cn1cncn1)c1ccc(Cl)cc1Cl (stereo unspecified)	i	nt	nt	nt	i	nt
COc1ccc(N2C(=O)NC(=O)/C(=C\c3cn(CC(=O)N4CCOCC4)c4ccccc34)C2=O)c(OC)c1	?	i	10.6µM	i	nt	i
CCOc1cc(/C=C2/C(=O)NC(=O)N(c3ccc(CC)cc3)C2=O)ccc1OC(=O)c1cccs1	?	i	6µM	i	i	i
O=c1[nH]c(=S)[nH]c(O)c1/C=C1/C=c2ccccc2=N1	i	i	1.3µM	i	nt	i
CC(=O)OC1CCC2(C)C3=C(CCC2C1(C)C)[C@]1(C)CCC(C(C)CCC=C(C)C)[C@]1(C)CC3 (stereo partly specified)	?	nt	nt	nt	i	nt
CCOC(=O)[C@]12Cc3ccccc3[C@H]1N(C(C)C)C(=O)c1cc(OC)ccc12	nt	nt	7.5µM	nt	nt	nt
Cc1ccc(C(=O)NC2CCN(S(=O)(=O)c3ccc(C)cc3)CC2)cc1	?	i	i	i	i	i
Oc1ccc(/C=N/NP(=S)(c2ccccc2)c2ccccc2)c(O)c1O	i	i	10.6µM	i	i	i
